# What was measured:
# Assay in all cases: PBM binding z-score (relative to random genomic background probes); higher = stronger binding; sequences stand for … in GC…GCGATTGACAGCGTAGAATGAAGG
# [1] = system: RARb homodimer (NR concentration 270 nM)
# Procedure, shortened: (§1)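 Random background probes are the reference for binding z-scores. These scores derive from regression-normalized fluorescence on custom Agilent 4×180K protein-binding microarrays incubated 1 h with ligand-free nuclear receptor dimers. Binding was detected with antibodies against each partner (one per run).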
# [2] = system: RARg:RXRa (NR concentration 270 nM, RXRa partner concentration 90 nM)
# Procedure, shortened: as §1
# [3] = system: RARg homodimer (NR concentration 270 nM)
# Procedure, shortened: as §1
# [4] = system: RXRa DBDmut IVT, anti-RXR (DBD mutation: RXRa K156A/R161A, NR concentration 90 nM)
# Procedure, shortened: as §1
# [5] = system: RXRa homodimer (NR concentration 180 nM)
# Procedure, shortened: as §1
# [6] = system: THRa:RXRa (NR concentration 90 nM, RXRa partner concentration 90 nM)
# Procedure, shortened: as §1
# [7] = system: THRa homodimer (NR concentration 90 nM)
# Procedure, shortened: as §1
# [8] = system: VDR:RXRa (NR concentration 270 nM, RXRa partner concentration 90 nM)
# Procedure, shortened: as §1
# [9] = system: VDR homodimer (NR concentration 270 nM)
# Procedure, shortened: as §1
Sequence,PBM binding z-score [1],PBM binding z-score [2],PBM binding z-score [3],PBM binding z-score [4],PBM binding z-score [5],PBM binding z-score [6],PBM binding z-score [7],PBM binding z-score [8],PBM binding z-score [9]
TCGAGTAGGTTACCAATGGGGCTTTCAGCTTTCT,0.0343,0.0207,0.23,0.35,0.16,-0.122,-0.536,-0.42,-0.784
AGAACGAGAGCACGCTGAGTTGATAGCAGAGTAG,-1.13,-0.185,0.0866,-0.192,-0.166,-0.571,-1.24,-0.462,-0.355
TCATATAGGCAATACAGGTGAAAGTCGGCATCTA,0.329,0.188,0.134,1.25,0.668,0.629,-0.127,0.582,-0.277
ACAGACAGGTGATGAAGGTTACTCAGGCTATCAT,1.16,0.777,0.687,0.104,0.748,0.904,0.139,1.64,0.291
CCGAGTAGGTTATGGGGCAATCAGGCAACGGTGA,1.16,0.738,0.689,-0.315,0.867,0.602,0.263,0.00491,0.0803
CCTGCTAGGCCATGGTCAGCTAATCTACAGTATG,0.329,-0.00744,0.586,0.152,-0.245,-0.0916,-0.719,-0.543,-0.711
TCATATAGGTAAACAGGTGATAGTCCGTAAGTTA,0.338,0.509,0.323,1.35,0.949,0.375,0.179,0.955,0.482
AATACAGGCTCATCGTAGGCCAGAGTACGCACAG,0.104,-0.0529,0.066,-0.472,-0.0365,0.0323,-0.199,-0.438,0.118
TCTTGTAGATCAACAGGATGTTAAGAAAGATCGA,-0.63,0.136,0.033,0.72,0.385,-0.148,-0.851,0.149,-0.332
GCGACTGAGGCAAAGCAGGTTACCATAAGGTTGG,0.0198,0.00383,-0.272,-0.374,0.123,1.54,-0.231,-0.292,-0.64
ATATGTATGTTACATCCGGGTCATTCAGGCTATG,2.37,1.63,1.26,0.811,2.21,3.04,2.62,3.02,1.99
CATCAAAGTTCAAGGTAACGTAACAGAAAGCAGC,3.8,5.15,5.74,4.51,4.38,3.04,1.39,4.01,3.49
TTACTAAGGTGAGCTGAGGTCGTTGATCCAACTC,1.96,1.39,1.38,0.464,1.52,4.79,2.51,4.42,2.32
CCTGCTAGGTCATGGTCATCTAATCTACAGTATG,3.47,4,4.75,1.78,2.78,3.08,1.52,1.89,0.674
TCTAGTTGGTCACGGAGGTCACTCACGACGGGTA,4.12,4.23,4.31,1.24,3.96,3.23,2.26,5.6,2.93
CCGACTGGGGCGTAAGGTTACCATAAGCCAGCCC,1.23,0.788,0.295,-0.36,0.979,1.92,0.973,0.154,-0.426

# — the supplement of paper PMC6555819
